# Reference: paper PMC5540273 (PLoS ONE, 2017)
# Test system: KIT
# Conditions: concentration: 1 μM, replicates: in singlicate; n = 1
# 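Also: KINOMEscan kinase panel screen.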
row,Structure (SMILES),%Inh [%]
1,COC(=O)C(Cc1ccccc1)NC(=O)NC1CCN(c2ccnc(Nc3ccc(F)cc3)n2)C1 (stereo not drawn) [GSK1379714],11
2,CSc1ccc(-c2nc3n(c2-c2ccncc2)CCC3)cc1 [SKF-105561],0
3,COc1ccc(Nc2nccc(N3CCC(NC(=O)c4cc5ccccc5s4)C3)n2)cc1 (stereo not drawn) [GSK1379738],7
4,Cc1ccc(NC(=O)Nc2ccc(Cl)cc2)cc1-c1ccc(C(=O)Nc2ccncc2)cc1 [GSK1398472],99.9
5,CC(C)c1ccc(O)cc1Nc1ccnc2ccc(C(F)(F)F)cc12 [GW482059],0
6,COC(=O)c1cccc(NC(=O)NC2CCN(c3ccnc(Nc4ccc(F)cc4)n3)C2)c1 (stereo not drawn) [GSK1379725],44
7,O=c1cc(N2CCOCC2)nc2n(Cc3ccccc3F)ccn12 [GSK2297428],7
8,Cc1ccccc1-c1cc(-c2c[nH]nc2-c2ccccn2)ccn1 [GW680061],39
9,COc1ccc(Nc2nccc(NCCNC(=O)Nc3cc(C)ccc3C)n2)cc1 [GSK1379899],0
10,FC(F)(F)c1ccccc1-c1cc(-c2c[nH]nc2-c2ccccn2)ccn1 [GW679396],3
11,Cc1ccccc1Cn1ccn2c(=O)cc(N3CCOCC3)nc12 [GSK2269905],14
12,Cc1ccc(NC(=O)Nc2ccc(Cl)c(C(F)(F)F)c2)cc1-c1ccc(C(=O)Nc2ccncc2)cc1 [GSK1398470],99.5
13,CCc1ccc(-c2ccc3c(c2)-c2n[nH]cc2S(=O)(=O)N3C)cc1,7
14,CNCc1ccc2nc(NC(=O)c3ccc(C(C)(C)C)cc3)cn2c1,69
15,Fc1ccc(-c2nn3cccc(F)c3c2-c2ccncc2)cc1 [GW475620],3
16,CNc1nc(-c2ccc3c(N)n[nH]c3c2)cc(N2C[C@@H](C(=O)Nc3ccccc3)CC[C@H]2C)n1 [GSK2298859],4
17,Cc1ccc(NC(=O)Nc2ccccc2F)cc1-c1ccc(C(=O)Nc2ccncc2)cc1 [GSK1398477],99.6
18,Cc1ccc(NC(=O)c2ccc(Cl)cc2)cc1-c1ccc(C(=O)Nc2ccncc2)cc1 [GSK1398467],99.4

row,Structure (SMILES),%Inh [%]
1,COC(=O)C(NC(=O)NC1CCN(c2ccnc(Nc3ccc(F)cc3)n2)C1)c1ccccc1 (stereo not drawn) [GSK1379712],29
2,Nc1nccc(-c2c(-c3ccc(F)cc3)ncn2C2CCN(Cc3ccccc3)CC2)n1 [SB-219980],0
3,NS(=O)(=O)c1cccc(N/C=C2\C(=O)Nc3ccc(S(=O)(=O)Cc4c(Cl)cccc4Cl)cc32)c1 [GSK398099],15
4,CN1c2ccc(-c3ccc(C(N)=O)cc3)cc2-c2[nH]ncc2S1(=O)=O,0
5,CNC(=O)c1ccc(C)c(-n2c(C)cc(OCc3ccc(F)cc3F)c(Br)c2=O)c1,0
6,Nc1ncnc2occ(-c3ccc4c(c3)CCN4C(=O)Cc3cc(F)ccc3F)c12 [GSK2645446],66
7,Cc1c(Cn2c(C)c(C)n3c(=O)cc(N4CCOCC4)nc23)cccc1C(F)(F)F [GSK2328680],9
8,Cc1ccc(-c2nc(Nc3ccncc3)c3ccccc3n2)s1 [GSK189015],22
9,O=C1NC(=O)C(c2ccc(Cl)cc2)=C1Nc1cccc(Cl)c1 [SB-317651],0
10,Cn1cnc2c(N)ncnc21 [SKF-97623],0
11,Cc1ccc(NC(=O)Nc2ccccc2)cc1-c1ccc(C(=O)Nc2ccncc2)cc1 [GSK1398471],99.7
12,CCn1c(-c2c(N)noc2C)nc2cnccc21 [SB-737856],0
13,COc1ccc(Nc2nccc(-c3ccc(NC(=O)c4cc5cc(F)ccc5[nH]4)cc3)n2)cc1 [GSK1229496],11
14,Nc1cccc(-c2ccc3c(N)n[nH]c3c2)n1 [GSK2192730],14
15,CS(=O)(=O)CCNCc1nc(-c2ccc3ncnc(Nc4ccc(OCc5ccccc5)c(Cl)c4)c3c2)cs1.Cl [GW582764],1
16,COc1ccc(Nc2nccc(N3CCC(NC(=O)C(C)c4ccc(Cl)cc4)C3)n2)cc1 (stereo not drawn) [GSK1379735],31
17,Cc1cnc(N)c(/C=C/c2cncc(C(=O)NCCc3ccc(Cl)cc3Cl)c2)c1.Cl [GSK190937],99.6
18,O=C(Nc1n[nH]c2nc(-c3cccs3)c(Br)cc12)C1CC1 [SB-735297],5

# Test system: LATS1
# Conditions: concentration: 1 μM, replicates: in singlicate; n = 1
row,Structure (SMILES),%Inh [%]
1,COC(=O)C(Cc1ccccc1)NC(=O)NC1CCN(c2ccnc(Nc3ccc(F)cc3)n2)C1 (stereo not drawn) [GSK1379714],0
2,CSc1ccc(-c2nc3n(c2-c2ccncc2)CCC3)cc1 [SKF-105561],31
3,COc1ccc(Nc2nccc(N3CCC(NC(=O)c4cc5ccccc5s4)C3)n2)cc1 (stereo not drawn) [GSK1379738],0
4,Cc1ccc(NC(=O)Nc2ccc(Cl)cc2)cc1-c1ccc(C(=O)Nc2ccncc2)cc1 [GSK1398472],2
5,CC(C)c1ccc(O)cc1Nc1ccnc2ccc(C(F)(F)F)cc12 [GW482059],0
6,COC(=O)c1cccc(NC(=O)NC2CCN(c3ccnc(Nc4ccc(F)cc4)n3)C2)c1 (stereo not drawn) [GSK1379725],0
7,O=c1cc(N2CCOCC2)nc2n(Cc3ccccc3F)ccn12 [GSK2297428],0
8,Cc1ccccc1-c1cc(-c2c[nH]nc2-c2ccccn2)ccn1 [GW680061],0
9,COc1ccc(Nc2nccc(NCCNC(=O)Nc3cc(C)ccc3C)n2)cc1 [GSK1379899],0
10,FC(F)(F)c1ccccc1-c1cc(-c2c[nH]nc2-c2ccccn2)ccn1 [GW679396],0
11,Cc1ccccc1Cn1ccn2c(=O)cc(N3CCOCC3)nc12 [GSK2269905],0
12,Cc1ccc(NC(=O)Nc2ccc(Cl)c(C(F)(F)F)c2)cc1-c1ccc(C(=O)Nc2ccncc2)cc1 [GSK1398470],0
13,CCc1ccc(-c2ccc3c(c2)-c2n[nH]cc2S(=O)(=O)N3C)cc1,0
14,CNCc1ccc2nc(NC(=O)c3ccc(C(C)(C)C)cc3)cn2c1,2
15,Fc1ccc(-c2nn3cccc(F)c3c2-c2ccncc2)cc1 [GW475620],12
16,CNc1nc(-c2ccc3c(N)n[nH]c3c2)cc(N2C[C@@H](C(=O)Nc3ccccc3)CC[C@H]2C)n1 [GSK2298859],0
17,Cc1ccc(NC(=O)Nc2ccccc2F)cc1-c1ccc(C(=O)Nc2ccncc2)cc1 [GSK1398477],0
18,Cc1ccc(NC(=O)c2ccc(Cl)cc2)cc1-c1ccc(C(=O)Nc2ccncc2)cc1 [GSK1398467],0

row,Structure (SMILES),%Inh [%]
1,COC(=O)C(NC(=O)NC1CCN(c2ccnc(Nc3ccc(F)cc3)n2)C1)c1ccccc1 (stereo not drawn) [GSK1379712],13
2,Nc1nccc(-c2c(-c3ccc(F)cc3)ncn2C2CCN(Cc3ccccc3)CC2)n1 [SB-219980],13
3,NS(=O)(=O)c1cccc(N/C=C2\C(=O)Nc3ccc(S(=O)(=O)Cc4c(Cl)cccc4Cl)cc32)c1 [GSK398099],41
4,CN1c2ccc(-c3ccc(C(N)=O)cc3)cc2-c2[nH]ncc2S1(=O)=O,9
5,CNC(=O)c1ccc(C)c(-n2c(C)cc(OCc3ccc(F)cc3F)c(Br)c2=O)c1,0
6,Nc1ncnc2occ(-c3ccc4c(c3)CCN4C(=O)Cc3cc(F)ccc3F)c12 [GSK2645446],0
7,Cc1c(Cn2c(C)c(C)n3c(=O)cc(N4CCOCC4)nc23)cccc1C(F)(F)F [GSK2328680],86
8,Cc1ccc(-c2nc(Nc3ccncc3)c3ccccc3n2)s1 [GSK189015],0
9,O=C1NC(=O)C(c2ccc(Cl)cc2)=C1Nc1cccc(Cl)c1 [SB-317651],0
10,Cn1cnc2c(N)ncnc21 [SKF-97623],22
11,Cc1ccc(NC(=O)Nc2ccccc2)cc1-c1ccc(C(=O)Nc2ccncc2)cc1 [GSK1398471],0
12,CCn1c(-c2c(N)noc2C)nc2cnccc21 [SB-737856],0
13,COc1ccc(Nc2nccc(-c3ccc(NC(=O)c4cc5cc(F)ccc5[nH]4)cc3)n2)cc1 [GSK1229496],0
14,Nc1cccc(-c2ccc3c(N)n[nH]c3c2)n1 [GSK2192730],0
15,CS(=O)(=O)CCNCc1nc(-c2ccc3ncnc(Nc4ccc(OCc5ccccc5)c(Cl)c4)c3c2)cs1.Cl [GW582764],0
16,COc1ccc(Nc2nccc(N3CCC(NC(=O)C(C)c4ccc(Cl)cc4)C3)n2)cc1 (stereo not drawn) [GSK1379735],4
17,Cc1cnc(N)c(/C=C/c2cncc(C(=O)NCCc3ccc(Cl)cc3Cl)c2)c1.Cl [GSK190937],0
18,O=C(Nc1n[nH]c2nc(-c3cccs3)c(Br)cc12)C1CC1 [SB-735297],11
